# Results as given in PubChem BioAssay AID1697 (The Scripps Research Institute Molecular Screening Center, 2009).
# This is one part of the list. Activity calls are given as the source filed them.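 Rule for the calls: active = percent activation above the mean of DMSO-only control wells plus 3 SD of those wells (cut at about 18% in these data); inactive = the rest.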
# Target: Neuropeptide Y receptor type 1 (Homo sapiens) (UniProt P25929)
# Test: NPY-Y1 direct agonists without NPY, confirmation, counter-screen for NPY-Y1 potentiator project, cell-based, fluorescence (AID 1697);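 note: cells challenged with isoproterenol plus Ro 20-1724 with no NPY in test wells; Y1 agonism lowers isoproterenol-driven cAMP and reduces probe fluorescence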
# Conditions: HEK293 Y1-CNGC, membrane potential fluorescence, agonist mode; at 3.6 µM; stronger effect = higher value
# Neuropeptide Y receptor type 1 (Homo sapiens), sequence (P25929 whole entry, looked up): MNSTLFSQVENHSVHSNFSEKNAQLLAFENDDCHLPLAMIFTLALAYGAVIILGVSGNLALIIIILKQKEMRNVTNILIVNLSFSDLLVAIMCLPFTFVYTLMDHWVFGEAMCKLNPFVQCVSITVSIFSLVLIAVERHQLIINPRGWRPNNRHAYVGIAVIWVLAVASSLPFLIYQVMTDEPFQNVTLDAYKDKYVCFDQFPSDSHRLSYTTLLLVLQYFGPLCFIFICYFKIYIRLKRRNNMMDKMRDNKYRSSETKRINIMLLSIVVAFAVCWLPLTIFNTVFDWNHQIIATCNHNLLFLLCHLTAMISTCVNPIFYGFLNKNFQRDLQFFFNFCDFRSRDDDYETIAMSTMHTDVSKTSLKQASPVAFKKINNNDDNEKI
row,Structure (SMILES),activation
1,Cc1ccccc1NCC(=O)N/N=C\c1ccc([N+](=O)[O-])s1,40% (active)
2,Cc1cccc(OCC(O)CN2CCN(CCN3C(=O)c4cccc5cccc(c45)C3=O)CC2)c1C (stereo unspecified),45.1% (active)
3,COC(=O)c1ccc(NC(=O)CN(c2ccc(C)cc2)S(=O)(=O)c2c(C)n[nH]c2C)cc1,45.3% (active)
4,O=C(Nc1ccc2c(c1)CCC2)c1cccc(S(=O)(=O)Nc2ccccc2Cl)c1,3.19% (inactive)
5,O=C(c1cccs1)N1CCN(C(=O)N2CCOCC2)CC1,-8.38% (inactive)
6,O=C(Nc1ccccc1C(F)(F)F)c1cc(-c2ccc(O)cc2)on1,9.5% (inactive)
7,COC(=O)c1sc(-c2ccc(C(C)(C)C)cc2)cc1NC(=O)/C=C/C(=O)O,26.9% (active)
8,CN1C(=O)c2ccccc2C(C(=O)NCCCN2CCCC2)C1c1c[nH]c2ccccc12 (stereo unspecified),-3% (inactive)
9,CC1=C/C(=N\OS(=O)(=O)c2ccccc2)C=CC1=O,14.2% (inactive)
10,O=C1/C(=C/c2coc3ccc(O)cc3c2=O)SC(=S)N1c1ccccc1,16.8% (inactive)
11,N#Cc1ccc(C(=O)Nc2nc(-c3cccs3)c(C(=O)C(F)(F)F)s2)cc1,-33.9% (inactive)
12,O=[N+]([O-])c1cc(Cl)cc(/C=N/NC(=S)Nc2cc(S(=O)(=O)N3CCOCC3)ccc2Cl)c1O,77% (active)
13,CSc1nc(-c2ccco2)nn1C(=O)c1ccccc1Cl,28.5% (active)
14,COCCn1nnnc1C(c1ccccc1Cl)N1CCN(c2ccccc2OC)CC1 (stereo unspecified),-0.37% (inactive)
15,CC(=O)c1ccc(NC(=O)C2CC(=O)Nc3nc4ccccc4n32)cc1 (stereo unspecified),38% (active)
16,CCn1c2ccccc2c2cc(NC(=O)Nc3ccc([N+](=O)[O-])cc3C)ccc21,11.8% (inactive)
